Source: PMC4336329 (PLoS ONE, 2015)
Out of some 310,000 compounds screened, about 14,000 (4.5%) showed an effect of 50% or more. Effects have a minus sign here. The sample holds strong results, similar compounds and a random draw of the others, so the mix is not that of the screen.

These molecules were tested against human ether-à-go-go-related gene (hERG) potassium channel (human, UniProt Q12809) (assay: primary screen, population patch clamp on CHO cells stably expressing hERG; higher = less effect of the substance).
Sequence of human ether-à-go-go-related gene (hERG) potassium channel (Q12809 whole entry, looked up): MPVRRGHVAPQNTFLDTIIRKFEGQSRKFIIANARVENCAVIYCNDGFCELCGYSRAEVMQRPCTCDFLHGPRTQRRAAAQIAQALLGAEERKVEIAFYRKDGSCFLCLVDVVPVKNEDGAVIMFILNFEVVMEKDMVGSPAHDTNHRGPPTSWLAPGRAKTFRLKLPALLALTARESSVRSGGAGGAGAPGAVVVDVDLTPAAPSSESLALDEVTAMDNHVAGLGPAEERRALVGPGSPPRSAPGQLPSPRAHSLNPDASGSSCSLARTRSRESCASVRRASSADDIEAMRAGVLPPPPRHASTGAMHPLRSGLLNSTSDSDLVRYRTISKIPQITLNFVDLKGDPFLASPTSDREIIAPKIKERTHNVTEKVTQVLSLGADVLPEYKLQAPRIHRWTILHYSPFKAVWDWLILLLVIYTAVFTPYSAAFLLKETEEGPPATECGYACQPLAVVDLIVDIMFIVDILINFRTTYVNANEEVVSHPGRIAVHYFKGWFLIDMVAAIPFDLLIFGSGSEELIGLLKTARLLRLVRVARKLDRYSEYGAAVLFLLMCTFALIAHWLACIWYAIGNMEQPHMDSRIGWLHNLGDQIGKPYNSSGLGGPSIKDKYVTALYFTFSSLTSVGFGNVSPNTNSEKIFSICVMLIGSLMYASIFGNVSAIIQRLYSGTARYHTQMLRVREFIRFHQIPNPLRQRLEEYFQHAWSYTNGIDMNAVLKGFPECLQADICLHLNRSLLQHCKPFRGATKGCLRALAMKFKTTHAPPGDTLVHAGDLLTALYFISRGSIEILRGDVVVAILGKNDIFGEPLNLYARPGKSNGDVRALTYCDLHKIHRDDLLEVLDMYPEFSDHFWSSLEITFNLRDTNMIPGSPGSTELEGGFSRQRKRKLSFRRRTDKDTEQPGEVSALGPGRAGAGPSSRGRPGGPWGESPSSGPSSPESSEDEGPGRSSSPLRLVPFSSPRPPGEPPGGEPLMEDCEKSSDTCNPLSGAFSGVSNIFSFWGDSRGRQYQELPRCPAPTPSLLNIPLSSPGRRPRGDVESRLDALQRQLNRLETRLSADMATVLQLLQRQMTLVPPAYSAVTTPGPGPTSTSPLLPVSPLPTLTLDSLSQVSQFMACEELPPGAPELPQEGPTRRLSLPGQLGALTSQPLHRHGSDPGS
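Also: peak tail current of the secondary pulse compared with the same well before compound.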

Point of comparison: `CC(=O)Nc1ccc(S(=O)(=O)N(CCCN2CCOCC2)Cc2cccs2)cc1.O=C(O)C(=O)O`, “hERG current change (%, negative = inhibition) at 10uM” value -20.9%. Against it:
- CCOC(=O)c1c(N)nn(C(=O)c2ccccc2F)c1-c1ccc(OC)cc1 — higher, 3.53%
- Nn1c(Cc2cccc3ccccc23)nnc1SCC(=O)N1CC(=O)Nc2ccccc21 — higher, 7.01%
- Cc1ccc2cc(CCNC(=O)c3ccco3)c(=O)[nH]c2c1 — higher, -13.6%
- CCN(CC)c1ccc(-n2c(C)cc(C=O)c2C)cc1 — higher, 6.33%
- CC[N+]12CCC(CC1)C(C(O)(c1ccccc1)c1ccccc1)C2.[Br-] (stereo not shown) — higher, -5.24%
- CCCC[N+]12CCC(CC1)C(=C(c1ccccc1)c1ccccc1)C2.[Br-] — lower, -72.4%
- CC[N+]12CCC(CC1)C(=C(c1ccccc1)c1ccccc1)C2.[Br-] — lower, -73.6%
- CCCC[N+]12CCC(CC1)C(Cc1ccccc1)C2.[Br-] (stereo not shown) — higher, 21.9%
- CCCC[N+]12CCC(CC1)C(C(O)(c1ccccc1)c1ccccc1)C2.[Br-] (stereo not shown) — higher, 5.84%
- CC/C(=N/N=C(\CC)c1ccccc1)c1ccccc1 — higher, 5.16%
- CCC[N+]12CCC(CC1)C(=C(c1ccccc1)c1ccccc1)C2.[Br-] — lower, -70.1%
- CCC/C(=N\NC(=O)C1CC1)c1ccccc1 — higher, -2.21%
- CCC[N+]12CCC(CC1)C(C(O)(c1ccccc1)c1ccccc1)C2.[Br-] (stereo not shown) — higher, -0.95%
- COC(=O)COc1ccc2c(=O)c(-c3ccccc3OC)coc2c1 — higher, 10.2%
- COc1ccc(CSc2nncn2N)cc1Br — higher, 4.98%
- Cc1cc(C)c(-n2c(C)cc(/C=C3/NC(=O)NC3=O)c2C)c(C)c1 — higher, -9.75%
- CCOc1ccccc1N(C)C(=O)CCS(=O)(=O)c1ccc2c(c1)NC(=O)CO2 — higher, 5.58%
- CCCOP(=O)(c1ccc(N(C)C)cc1)C(O)c1ccc(Cl)cc1 (stereo not shown) — higher, 9.5%
- CC(C)CCOP(=O)(c1ccc(N(C)C)cc1)C(O)c1ccc(Cl)cc1Cl (stereo not shown) — higher, 0.259%
- CCCOP(=O)(c1ccc(N(C)C)cc1)C(O)c1ccc(Cl)cc1Cl (stereo not shown) — lower, -54.9%
- CC1CC(C)CN(c2oc(-c3ccco3)nc2C#N)C1 (stereo not shown) — higher, 0.193%
- COc1cc(/C=N/NC(=O)c2ccncc2)ccc1OCc1cnc(Cl)s1 — higher, 2.43%
- COc1ccc(-c2cc(C#N)nc(N3CCN(C)CC3)n2)cc1 — lower, -42.5%
- N#Cc1cc(-c2ccccc2)nc(N2CCNCC2)n1 — higher, -11.3%
- COc1ccc(-c2cc(C#N)nc(N3CCNCC3)n2)cc1 — lower, -79.3%
- Cc1ccc(NC(=O)C(=O)NCCN2CCN(S(C)(=O)=O)CC2)cc1C — higher, 0.0768%
- O=C(NCCc1ccc(Cl)cc1)c1ccc(CS(=O)Cc2ccccc2Cl)o1 (stereo not shown) — lower, -30%
- CCOc1ccc(CCNC(=O)c2ccc(CS(=O)Cc3ccc(Cl)cc3)o2)cc1 (stereo not shown) — higher, -14.1%
- COc1ccc(CCNC(=O)c2ccc(CS(=O)Cc3ccc(Cl)cc3)o2)cc1OC (stereo not shown) — lower, -26.7%
- O=C(NCCc1ccccc1)c1ccc(CS(=O)Cc2cccc(Cl)c2)o1 (stereo not shown) — higher, -6.23%
- COc1ccccc1S(=O)Cc1ccc(C(=O)NCc2ccccc2Cl)o1 (stereo not shown) — higher, -19.5%
- COc1ccccc1S(=O)Cc1ccc(C(=O)NCCc2ccc(Cl)cc2)o1 (stereo not shown) — lower, -65.4%
- CSc1ccc(CCNC(=O)c2ccc(CS(=O)Cc3ccccc3Cl)o2)cc1 (stereo not shown) — higher, -2.87%
- CCOc1ccc(CCNC(=O)c2ccc(CS(=O)Cc3ccccc3Cl)o2)cc1 (stereo not shown) — higher, -19%
- O=C(NCCc1ccccc1)c1ccc(CS(=O)Cc2ccc(Cl)cc2)o1 (stereo not shown) — lower, -58.8%
- O=C(NCCCc1ccccc1)c1ccc(CS(=O)Cc2ccccc2Cl)o1 (stereo not shown) — lower, -76.2%
- CCOc1ccc(CCNC(=O)c2ccc(CS(=O)Cc3cccc(Cl)c3)o2)cc1 (stereo not shown) — lower, -76%
- O=C(NCCc1ccc(Cl)cc1)c1ccc(CS(=O)Cc2ccc(Cl)cc2)o1 (stereo not shown) — lower, -39.8%
- CCOc1ncccc1C(=O)NNC(=O)c1ccc(NS(=O)(=O)c2cccs2)cc1 — higher, 13%
- Cc1onc(-c2ccccc2)c1C(=O)Nc1sc2c(c1C(N)=O)CCC2 — higher, 6.44%
- CCC(C)NC(=O)C1CCN(c2nc(OC)nc(OC)n2)CC1 (stereo not shown) — higher, -4.66%
- CCN(Cc1cc2ccccc2[nH]c1=O)C(=O)c1cccc([N+](=O)[O-])c1 — lower, -21.8%
- Clc1cccc(-c2cc3nc4c(c(N5CCOCC5)n3n2)CCCC4)c1 — higher, -6.06%
- Cn1c(=O)n(-c2cccc(Cl)c2)c(=O)n1C — higher, 6.81%
- Brc1ccccc1-c1nc(-c2ccccc2)no1 — higher, 5.04%
- CC1(C)CC(=O)C2=C(C1)c1c(ccc3ccccc13)NC2c1ccco1 (stereo not shown) — higher, 14.1%
- CC12CCC(=O)N1C(C(=O)Nc1ccccc1N1CCCCC1)CS2 (stereo not shown) — higher, -15.9%
- CCN(CC)S(=O)(=O)N1CCC(C(=O)NC2CCCc3ccccc32)CC1 (stereo not shown) — higher, -8%
- Cc1cc(Br)c(S(=O)(=O)NCc2ccncc2)cc1C — higher, 7.87%
- CNc1cncc(C(=O)O)c1 — higher, 7.43%
- Cc1ccc(O)c(C(=O)c2cnc3onc(-c4ccc(F)cc4)c3c2)c1 — higher, 4.58%
- O=C(NCCCc1ccccc1)c1ccc(CS(=O)Cc2ccc(Cl)cc2)o1 (stereo not shown) — lower, -74.3%
- Cc1ccc(CS(=O)Cc2ccc(C(=O)NCCc3ccccc3)o2)cc1 (stereo not shown) — higher, -7.62%
- O=C(NCCc1cccs1)c1ccc(CS(=O)Cc2ccc(Cl)cc2)o1 (stereo not shown) — higher, -20.4%
- Cc1ccccc1C(=O)N1CCN(c2ccc(NC(=O)c3ccco3)cc2)CC1 — higher, 5.43%
- COc1ccc(C(OCC(O)CN2CCC(O)CC2)c2ccc(OC)cc2)cc1 (stereo not shown) — lower, -48%
- COc1cccc(CN(C)CC(O)COc2cc(Cl)ccc2Cl)c1.O=C(O)C(=O)O (stereo not shown) — lower, -42%
- CN(Cc1ccccc1)CC(O)COc1ccc(CNCc2cc3ccccc3s2)cc1 (stereo not shown) — lower, -25.7%
- CCc1ccc(CNCc2ccc(OCC(O)CN(C)Cc3ccccc3)cc2)nc1 (stereo not shown) — higher, -17.4%
- CCOc1ccc(CN(C)CC(O)COC(c2ccc(OC)cc2)c2ccc(OC)cc2)cc1 (stereo not shown) — lower, -77.4%
- COc1cccc(CN(C)CC(O)COC(c2ccccc2)c2ccccc2C)c1 (stereo not shown) — lower, -72.1%
- COc1cccc(CN(C)CC(=O)Nc2c(C)cccc2C(C)C)c1 — higher, -12.2%
- CCc1ccc(CN(C)CC(O)COc2cccc3ccccc23)cc1 (stereo not shown) — lower, -25.2%
- COc1ccc(CN(C)CC(O)COC(c2ccc(OC)cc2)c2ccc(OC)cc2)cc1 (stereo not shown) — lower, -77.2%
- Cn1c(COc2ccccc2)nnc1SCc1nc2ccccc2[nH]1 — higher, -9.92%
- CCOc1ncccc1C(=O)NC(C)CCc1ccccc1 (stereo not shown) — higher, -6.92%
- COc1ccc(OC)c(/C=C2\S/C(=N/NC(=O)c3ccc4ccccc4c3)NC2=O)c1 — higher, 16.5%
- COc1cccc(CNS(=O)(=O)c2ccc3c(c2)CC(C)N3C(=O)C2CC2)c1 (stereo not shown) — higher, 18.5%
- Cc1cccc(-c2nc(CNC(=O)c3ccco3)cs2)c1 — lower, -57.9%
- Cc1ccc(-c2nc(CNC(=O)c3ccco3)cs2)cc1 — higher, -13.6%
- O=C(NCc1csc(-c2ccccc2)n1)c1ccco1 — lower, -40%
- COc1ccc(CNC(=O)[C@@H](NC(=O)C2CCN(C(=O)[C@@H]3CCCN3C(=O)OC(C)(C)C)CC2)C(C)C)cc1 — higher, -9.4%
- CCOc1ccc(CCNC(=O)CN(C)S(=O)(=O)c2cccc3nsnc23)cc1OCC — higher, -9.79%
- COc1ccc(S(=O)(=O)N(CCCN2CCOCC2)Cc2cccc3ccccc23)cc1 — lower, -48.6%
- CC(C)(C)c1ccc(S(=O)(=O)N(CCCN2CCOCC2)Cc2cccs2)cc1.O=C(O)C(=O)O — lower, -33.4%
- O=C(O)C(=O)O.O=S(=O)(c1ccc(Cl)cc1)N(CCCN1CCOCC1)Cc1cccs1 — lower, -63.7%
- O=C(O)C(=O)O.O=[N+]([O-])c1ccc(S(=O)(=O)N(CCCN2CCOCC2)Cc2cccs2)cc1 — lower, -70.6%
- COc1ccc(S(=O)(=O)N(CCCN2CCOCC2)Cc2ccc(OC)c(OC)c2)cc1 — lower, -39.9%
- O=C(Nc1ccc(N2CCCCC2)cc1)c1cccnc1Cl — higher, 13.4%
- CCOC(=O)C1CCCN(C(=O)c2cc(CN3C(=O)c4ccccc4C3=O)ccc2OC)C1 (stereo not shown) — higher, -9.55%
- C=CCc1cccc(/C=N/NC(=O)CNc2ccccc2)c1O — higher, -2.16%
- C=CCc1cccc(/C=N/NC(=O)c2ccccc2Br)c1O — lower, -50.2%
- C=CCc1cccc(/C=N/NC(=O)c2ccccc2OC)c1O — higher, 14.1%
- O=C(C1=C(O)C(=O)N(CCCn2ccnc2)C1c1ccc(F)cc1)c1ccco1 (stereo not shown) — higher, 15.8%
